Source: the supplement of paper PMC8728848
The sample as a whole holds a higher share of the strongest signals than the screen did.

How the values were obtained:
Test in all cases: glycan array binding signal (z-score within array); higher = stronger binding
Details in all cases: glycan notation: IUPAC condensed, linker removed; mutation: H213R,G256S
Fuc(a1-2)Gal = target: Fuc(a1-2)Gal
Procedure, shortened: (§1)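 The Consortium for Functional Glycomics database supplied 3228 glycan arrays, of which those lacking an available protein sequence were dropped. The binding signal, a within-array Z-score, was averaged across arrays of the same protein sequence and across linkers. Negative scores can be read as non-binding.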

Fuc(a1-2)Gal(b1-3)GalNAc = target: Fuc(a1-2)Gal(b1-3)GalNAc
Procedure, shortened: as §1

Fuc(a1-2)Gal(b1-4)Glc6S = target: Fuc(a1-2)Gal(b1-4)Glc6S
Procedure, shortened: as §1

[1] = target: Fuc(a1-2)Gal(b1-4)[Fuc(a1-3)]GlcNAc(b1-3)Gal(b1-4)[Fuc(a1-3)]GlcNAc(b1-3)Gal(b1-4)[Fuc(a1-3)]GlcNAc
Procedure, shortened: as §1

[2] = target: Fuc(a1-2)[GalNAc(a1-3)]Gal(b1-4)[Fuc(a1-3)]GlcNAc
Procedure, shortened: as §1

Fuc(a1-3)GlcNAc = target: Fuc(a1-3)GlcNAc
Procedure, shortened: as §1

[3] = target: Fuc(a1-3)[Gal(b1-4)]GlcNAc(b1-4)Gal(b1-4)[Fuc(a1-3)]GlcNAc
Procedure, shortened: as §1

Gal(a1-4)Gal(b1-4)Glc = target: Gal(a1-4)Gal(b1-4)Glc
Procedure, shortened: as §1

Gal(a1-4)GlcNAc = target: Gal(a1-4)GlcNAc
Procedure, shortened: as §1

Gal3S(b1-3)GalNAc = target: Gal3S(b1-3)GalNAc
Procedure, shortened: as §1

[4] = target: Gal3S(b1-4)[Fuc(a1-3)]Glc
Procedure, shortened: as §1

Gal3S6S(b1-4)GlcNAc6S = target: Gal3S6S(b1-4)GlcNAc6S
Procedure, shortened: as §1

Gal6S(b1-4)Glc6S = target: Gal6S(b1-4)Glc6S
Procedure, shortened: as §1

Glc(b1-6)Glc = target: Glc(b1-6)Glc
Procedure, shortened: as §1

Kdn(a2-3)Gal(b1-4)GlcNAc = target: Kdn(a2-3)Gal(b1-4)GlcNAc
Procedure, shortened: as §1

[5] = target: Man(a1-2)Man(a1-3)[Man(a1-2)Man(a1-6)]Man(a1-6)[Man(a1-2)Man(a1-2)Man(a1-3)]Man(b1-4)GlcNAc(b1-4)GlcNAc
Procedure, shortened: as §1

[6] = target: Neu5Ac(a2-3)Gal(b1-3)GalNAc
Procedure, shortened: as §1

[7] = target: Neu5Ac(a2-3)Gal(b1-3)[Neu5Ac(a2-3)Gal(b1-4)]GlcNAc
Procedure, shortened: as §1

[8] = target: Neu5Ac(a2-3)Gal(b1-4)[Fuc(a1-3)]GlcNAc(b1-3)Gal(b1-4)GlcNAc
Procedure, shortened: as §1

[9] = target: Neu5Ac(a2-6)Gal(b1-4)GlcNAc6S
Procedure, shortened: as §1

[10] = target: Neu5Gc(a2-3)Gal(b1-4)GlcNAc
Procedure, shortened: as §1

B1: CD23 (Homo sapiens) (protein)
chain: MELQVSSGFVCNTCPEKWINFQRKCYYFGKGTKQWVHARYACDDMEGQLVSIHSPEEQDFLTKRASHTGSWIGLRNLDLKGEFIWVDGSHVDYSNWAPGEPTSRSQSEDCVMMRGSGRWNDAFCDRKLGAWVCDRLATCTPPASEGSAESMGPDSRPDPDGRLPTPSAPLHS
**Q.** Which results are given for B1?
**A.** glycan array binding signal (z-score) (Fuc(a1-2)Gal): 0.42; glycan array binding signal (z-score) (Fuc(a1-2)Gal(b1-3)GalNAc): 0.764; glycan array binding signal (z-score) (Fuc(a1-2)Gal(b1-4)Glc6S): 0.623; glycan array binding signal (z-score) [1]: 1.02; glycan array binding signal (z-score) [2]: -0.361; glycan array binding signal (z-score) (Fuc(a1-3)GlcNAc): -0.166; glycan array binding signal (z-score) [3]: 0.007; glycan array binding signal (z-score) (Gal(a1-4)Gal(b1-4)Glc): -0.15; glycan array binding signal (z-score) (Gal(a1-4)GlcNAc): 0.434; glycan array binding signal (z-score) (Gal3S(b1-3)GalNAc): -0.308; glycan array binding signal (z-score) [4]: -0.106; glycan array binding signal (z-score) (Gal3S6S(b1-4)GlcNAc6S): 1.06; glycan array binding signal (z-score) (Gal6S(b1-4)Glc6S): 0.798; glycan array binding signal (z-score) (Glc(b1-6)Glc): -0.561; glycan array binding signal (z-score) (Kdn(a2-3)Gal(b1-4)GlcNAc): -0.386; glycan array binding signal (z-score) [5]: 0.376; glycan array binding signal (z-score) [6]: -0.283; glycan array binding signal (z-score) [7]: -0.301; glycan array binding signal (z-score) [8]: 0.869; glycan array binding signal (z-score) [9]: -0.002; glycan array binding signal (z-score) [10]: 0.062
